These results are taken from PubChem BioAssay AID1942 (Johns Hopkins Ion Channel Center, 2009).

In all, about 2,400 compounds went through this assay and about 580 (24%) were called active.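 The calls were made as follows: active = activity change at or above the mean plus 3 SD of buffer wells without dofetilide, per plate; inactive = the rest.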 A selection follows.

For this test, the target named is Potassium voltage-gated channel subfamily KQT member 2 (Rattus norvegicus) (UniProt O88943). Briefly: rat KCNQ2 channel activation by compounds alone, confirmation, counter-screen for hERG block protector project, cell-based, CHO, FluxOR thallium flux (AID 1942).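 Also: normalized value minus buffer-control mean plus three SD of buffer wells.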 The conditions noted are these: CHO-KCNQ2 cells, FluxOR thallium flux fluorescence; at 10 µM; active compounds read high. (In general: The purpose of a counterscreen is to sort out artefacts and off-target activity.)
Chain of Potassium voltage-gated channel subfamily KQT member 2 (Rattus norvegicus) (O88943 whole entry, looked up): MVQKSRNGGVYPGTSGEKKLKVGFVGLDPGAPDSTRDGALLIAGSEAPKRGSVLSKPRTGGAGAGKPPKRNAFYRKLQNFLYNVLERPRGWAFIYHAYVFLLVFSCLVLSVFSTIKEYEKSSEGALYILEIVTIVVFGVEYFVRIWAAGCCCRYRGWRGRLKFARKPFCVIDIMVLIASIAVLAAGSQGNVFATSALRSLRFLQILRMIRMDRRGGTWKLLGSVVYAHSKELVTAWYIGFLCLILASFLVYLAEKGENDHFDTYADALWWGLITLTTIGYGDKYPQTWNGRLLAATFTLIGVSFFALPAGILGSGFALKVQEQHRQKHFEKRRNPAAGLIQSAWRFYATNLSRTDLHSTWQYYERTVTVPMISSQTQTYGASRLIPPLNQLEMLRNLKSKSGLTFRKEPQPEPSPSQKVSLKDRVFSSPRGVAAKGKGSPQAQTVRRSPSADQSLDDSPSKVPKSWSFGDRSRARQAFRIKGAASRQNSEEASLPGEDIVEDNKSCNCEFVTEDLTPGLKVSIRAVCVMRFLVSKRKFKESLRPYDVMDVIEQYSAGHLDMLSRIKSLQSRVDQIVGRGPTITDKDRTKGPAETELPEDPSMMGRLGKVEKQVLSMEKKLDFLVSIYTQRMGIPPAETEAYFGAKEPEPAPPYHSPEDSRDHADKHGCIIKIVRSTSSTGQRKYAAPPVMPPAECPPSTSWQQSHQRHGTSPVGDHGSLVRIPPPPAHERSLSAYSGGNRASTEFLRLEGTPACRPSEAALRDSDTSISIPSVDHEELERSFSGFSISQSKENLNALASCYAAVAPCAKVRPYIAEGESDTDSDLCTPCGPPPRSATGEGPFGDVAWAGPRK
With `C/C(=N/NC(=O)c1sc(NS(=O)(=O)c2ccccc2)nc1C)c1sc(N)nc1C`, the activity change, less the hit threshold was -11.4% (inactive).

Regarding `CCSc1nc(=S)cc(C)[nH]1`, the activity change, less the hit threshold was 48.7% (active).

As to `CC1CCN(S(=O)(=O)c2ccc3nc(N4CCN(c5ccccc5)CC4)ccc3c2)CC1`, the activity change, less the hit threshold is -25.2% (inactive).

As for `Cc1ccc(-c2onc3ccc(Cl)cc23)cc1`, the activity change, less the hit threshold is -16.5% (inactive).

Regarding `C=CCN(CC=C)C(=S)NC(=O)c1ccc(OC)cc1`, the activity change, less the hit threshold was 10.1% (active).

`C/C(=N\Nc1cc(N2CCOCC2)ncn1)c1cccc([N+](=O)[O-])c1`: the activity change, less the hit threshold was -15.9% (inactive).

In the case of `CCC(C)NC(=O)c1c(-c2cc(Cl)c(OC)c(Cl)c2)noc1C` (stereo not drawn), the activity change, less the hit threshold is -12.6% (inactive).

Consider `COc1cc(/C=C/C(=O)N[C@@H](Cc2c[nH]c3ccccc23)C(=O)O)ccc1O`, for which the activity change, less the hit threshold is -15.9% (inactive).

For `CCOc1cc(Br)c(C(=O)O)cc1OC`, the activity change, less the hit threshold was -13.8% (inactive).

Turning to `O=c1c(C(c2ccc(O)cc2)c2c(O)nc3n(c2=O)CCS3)c(O)nc2n1CCS2`, the activity change, less the hit threshold was -11.7% (inactive).

On to `O=C(O)c1ccc(S(=O)(=O)/N=C2\C=C(Nc3ccccc3F)C(=O)c3ccccc32)cc1`, for which the activity change, less the hit threshold was 3.9% (active).

Take `Cc1cccc(NC(=S)NC(=O)c2ccc(Br)o2)c1C`: the activity change, less the hit threshold was 12.7% (active).

Regarding `COc1ccc(C(=O)Nc2ccc(-n3nncc3C(C)(C)C)cc2)cc1`, the activity change, less the hit threshold is 17.5% (active).

For `O=C(CCC1CCCC1)NNC(=O)c1cccc(Cl)c1`, the activity change, less the hit threshold was 11.7% (active).

For the molecule `O=c1c2cccnc2[nH]c(=S)n1CCC1=CCCCC1`, the activity change, less the hit threshold is 48.1% (active).

Consider `CCn1nnnc1SCC(=O)N1c2ccccc2Sc2ccccc21`, for which the activity change, less the hit threshold is -16.2% (inactive).

On to `CC(C)(C)SCCNC(=O)CN1C(=O)c2ccccc2S1(=O)=O`, for which the activity change, less the hit threshold is -13.2% (inactive).

Consider `Cn1ncc2c(NNC(=O)c3ccc(O)cc3)ncnc21`, for which the activity change, less the hit threshold is -24.5% (inactive).

As for `CCOC(=O)N/N=C\c1ccc(-c2cc(Cl)ccc2Cl)o1`, the activity change, less the hit threshold was -17.6% (inactive).

With `COc1ccc(NC(=O)CNC(=O)c2cccs2)cc1Cl`, the activity change, less the hit threshold is -13.7% (inactive).

With `C=C(C)Cc1c(C)nc(-c2ccccc2)[nH]c1=O`, the activity change, less the hit threshold was -12.3% (inactive).

On to `CC(C)CCn1c(=S)[nH]c2ncccc2c1=O`, for which the activity change, less the hit threshold was -3.7% (inactive).

In the case of `CN1CCN(c2nnc(-c3cccs3)c3ccccc23)CC1`, the activity change, less the hit threshold is -26.6% (inactive).

Turning to `Cc1ccccc1NC1=NC(=S)N(c2ccccc2)C12CCCCC2`, the activity change, less the hit threshold was 11.4% (active).

As for `CN(C)/C(=N\S(=O)(=O)c1ccccc1)c1ccc(F)cc1`, the activity change, less the hit threshold was -9.6% (inactive).

Turning to `COc1ccccc1C(=O)NNC(=O)C(=O)Nc1ccc(C)c(Cl)c1`, the activity change, less the hit threshold was 126% (active).

With `COc1ccc(-c2csc(NC(=S)NC(=O)c3ccc4ccccc4c3)n2)cc1OC`, the activity change, less the hit threshold is -11.9% (inactive).

As for `O=c1[nH]n2c(=O)c3c([nH]c2c1N=Nc1ccccc1)CCC3`, the activity change, less the hit threshold was -11.6% (inactive).

`Brc1ccc(C2=CC(c3ccco3)n3nnnc3N2)cc1` (stereo not drawn): the activity change, less the hit threshold was -16.3% (inactive).

For `COc1cccc(-n2nc(C(=O)O)c3ccccc3c2=O)c1`, the activity change, less the hit threshold is 3.7% (active).

Take `CC(Oc1ccc(Br)cc1)c1nc2c3ccccc3nc(=S)n2[nH]1` (stereo not drawn): the activity change, less the hit threshold was 14.3% (active).

In the case of `O=C(Nc1ccccc1C(=O)O)c1ccc(NC(=O)C2CC2)cc1`, the activity change, less the hit threshold is -20.5% (inactive).

On to `CCC1Nc2ncnc(N3CCOCC3)c2N(Cc2ccc(C)cc2)C1=O` (stereo not drawn), for which the activity change, less the hit threshold was -18.9% (inactive).

`COc1cc(-c2nnc(SCC(=O)O)n2-c2ccccc2)cc(OC)c1OC`: the activity change, less the hit threshold is -13.9% (inactive).

`FC(F)c1nnc2c(Cl)cc(C(F)(F)F)cn12`: the activity change, less the hit threshold was -8% (inactive).

Regarding `Cn1c(=O)[nH]c(=O)c2c1nc(CN1CCN(c3ccccc3F)CC1)n2CCCc1ccccc1`, the activity change, less the hit threshold was -12.9% (inactive).

With `Cc1ccc(C(C)NC(=O)C2CCCC2)cc1C` (stereo not drawn), the activity change, less the hit threshold was 37.3% (active).

For `Cc1cc(=S)[nH]c2c(C)cccc12`, the activity change, less the hit threshold is -3.9% (inactive).

With `O=C(Nc1nc2c(Br)cc(Br)cc2c(=O)s1)C1CCC1`, the activity change, less the hit threshold was 9.5% (active).

Regarding `Cc1cnc(C(=O)Nc2nccs2)cn1`, the activity change, less the hit threshold is -18.4% (inactive).

As to `Cc1cc(O)c(/C=N/OCc2ccc(Cl)cc2Cl)c(=O)o1`, the activity change, less the hit threshold is -19.1% (inactive).

Consider `O=C(/C=C/Nc1ccccc1)C(F)(F)F`, for which the activity change, less the hit threshold is -19.8% (inactive).

`Cc1ccc(C)c(NC(=O)CCN2C(=O)[C@@H]3Cc4ccccc4CN3C2=O)c1`: the activity change, less the hit threshold was -23.4% (inactive).

Consider `Cc1nonc1CN(C)C(=O)c1ccc(OC2CCN(Cc3ccccn3)CC2)cc1`, for which the activity change, less the hit threshold is -5.7% (inactive).

In the case of `CN(Cc1ccccc1)C(=S)NC(=O)c1cccs1`, the activity change, less the hit threshold is 7.6% (active).

As for `O=C(CSc1nnc(SCc2ccccc2)s1)N/N=C/c1ccc(Cl)cc1Cl`, the activity change, less the hit threshold is -22.9% (inactive).

As to `CCC1CCc2c(sc(NC(=O)C3CC=CCC3C(=O)O)c2C#N)C1` (stereo not drawn), the activity change, less the hit threshold was 1.4% (active).

Take `CC(=O)Nc1ccccc1NC(=O)C/C(C)=N/NC(=O)c1ccc([N+](=O)[O-])c(Cl)c1`: the activity change, less the hit threshold was -19% (inactive).

For the molecule `S=c1[nH]c(-c2ccccc2)cs1`, the activity change, less the hit threshold is 61.9% (active).

Turning to `Cc1cc(C)c(-c2c(O)c3c(n(C)c2=O)CC(C)(C)CC3=O)c(C)c1`, the activity change, less the hit threshold was -18.3% (inactive).

For the molecule `O=C(Nc1ccc(Cl)c(Cl)c1)Nc1nnc(CSc2ccccc2)s1`, the activity change, less the hit threshold is -5.4% (inactive).

Regarding `Cc1ccc(C(=O)O)cc1-c1ccc(/C=C2\SC(=O)N(CC(=O)Nc3ccccc3)C2=O)o1`, the activity change, less the hit threshold was -22% (inactive).

For `CCCN1C(=O)/C(=C/c2ccc3c(c2)OCO3)NC1=S`, the activity change, less the hit threshold was -10.1% (inactive).

For the molecule `CCOc1ccc2[nH]cc(S(=O)(=O)c3ccc(F)cc3)c(=O)c2c1`, the activity change, less the hit threshold was -19.1% (inactive).

With `O=C(CCCc1c[nH]c2ccccc12)Nc1ccc(S(=O)(=O)Nc2ncccn2)cc1`, the activity change, less the hit threshold was -22% (inactive).

For `CCOC(=O)CN1N=C(/C=C/c2ccc(OC)cc2)CCC1=O`, the activity change, less the hit threshold is -17.3% (inactive).

As to `CSc1nsc(SCC(=O)Nc2ccccc2C(=O)O)n1`, the activity change, less the hit threshold is -13% (inactive).

`O=S(=O)(Nc1nc(-c2sccc2Cl)cs1)c1cc(Cl)ccc1Cl`: the activity change, less the hit threshold is 105% (active).

On to `Cc1ccc(CC23CN4CCN(CC(C4)C2O)C3)c(C)c1` (stereo not drawn), for which the activity change, less the hit threshold was -8.4% (inactive).

As to `C=CCn1c(SCc2ccc(C(=O)O)cc2)nc2sc(C)c(C)c2c1=O`, the activity change, less the hit threshold is 46.6% (active).

On to `CCN(CC)S(=O)(=O)c1ccc2[nH]c(=O)cc(C(=O)Nc3cccc(C(C)=O)c3)c2c1`, for which the activity change, less the hit threshold was -14.9% (inactive).

Consider `Cc1ccccc1NC(=O)CN1C(=O)S/C(=C\c2ccc(-c3cc(C(=O)O)ccc3C)o2)C1=O`, for which the activity change, less the hit threshold was -10.8% (inactive).

In the case of `CCOC(=O)C1=C(C)NC(=O)NC1c1cccc(OC)c1OCc1ccccc1Cl` (stereo not drawn), the activity change, less the hit threshold is -15.6% (inactive).

For the molecule `COc1ccc(CCNC(=O)CSc2ccc3nnc(CCNC(=O)c4ccccc4)n3n2)cc1OC`, the activity change, less the hit threshold is -18.6% (inactive).

Regarding `Oc1ccc2[nH]cnc2c1CN1CCCCC1`, the activity change, less the hit threshold was -16.5% (inactive).

In the case of `CCc1nnc(NS(=O)(=O)c2ccc(NC(=S)NC(=O)/C=C/c3ccc(OC)cc3)cc2)s1`, the activity change, less the hit threshold is -7.3% (inactive).

In the case of `COc1nccnc1NS(=O)(=O)c1ccc(NC(=S)NC(=O)c2ccccc2F)cc1`, the activity change, less the hit threshold is -13.5% (inactive).

As for `COC(=O)c1ccc(NC(=S)NC(=O)c2cc(-c3ccccc3)nc3ccccc23)cc1`, the activity change, less the hit threshold is 1.1% (active).
